PD-1 reversal: activators reversing PD-1 mediated T-cell inhibition; primary human CD4 T cells, PD-L1 beads, CellTiter-Glo 96 h; activation, % (test concentration not listed); 29,000 tested, under 10 active; AID 2316; call rule not given here;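 note: 0% = median vehicle wells and 100% = positive control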
NOMO-1 viab: STK33 inhibitor candidate reducing NOMO-1 cell viability | NOMO-1 AML viability, CellTiter-Glo luminescence, 72 h | inhibition, % (concentration not given with the values) | 7.5% of 37,000 active | AID 2330; in the data active = inhibition above about 80%
Shh pathway inh: blocks Sonic Hedgehog signaling; AID 2313; Shh-LIGHT2 Gli-luciferase reporter, 30 h; inhibition, % (no concentration beside the values); 2.1% of 22,000 active;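 active = mean inhibition across valid replicates above about 65%, limit read from the data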;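 note: pathway switched on by Shh-conditioned medium diluted 1 in 25 in low serum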
MITF inhib: blocks MITF activity. inhibition, % (concentration not given with the values). TRPM1 promoter luciferase, luminescence, 24 h. AID 2240. 0.28% of 37,000 active; in the data active = inhibition above about 85%;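 note: human melanocyte line stably carrying TRPM1 promoter luciferase reporter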
* = called active by the depositor. In the library only some 8.1% were active in any assay of this set; here they are far more common.

What do the screens show for `C=C1[C@@H](C)[C@H]2[C@H](Cc3ccccc3)NC(=O)[C@]23OC(=O)/C=C\[C@H](O)CCC[C@@H](C)C/C=C/[C@H]3[C@@H]1O`?
PD-1 reversal: -13; NOMO-1 viab: 120*; Shh pathway inh: 65*; MITF inhib: 21

What do the screens show for `C=CC(C)(C)[C@]12C=C(OC)C(=O)N3/C(=C/c4cnc[nH]4)C(=O)N[C@@]31N(OC)c1ccccc12`?
PD-1 reversal: 0; NOMO-1 viab: 101*; Shh pathway inh: -4; MITF inhib: 11

What do the screens show for `C[C@@H]1O[C@@H](O[C@@H]2C=C3CC[C@@H]4C(CC[C@]5(C)[C@@H](c6ccc(=O)oc6)CC[C@]45O)[C@@]3(C)CC2)[C@H](O)[C@H](O)[C@H]1O` (some centres undefined)?
PD-1 reversal: -16; NOMO-1 viab: 108*; Shh pathway inh: 23; MITF inhib: 20

What do the screens show for `COc1ccc(C[C@H]2NC[C@H](O)[C@H]2OC(C)=O)cc1`?
NOMO-1 viab: 120*; Shh pathway inh: 107*; MITF inhib: 104*

How did O=C(O)CP(=S)(c1ccccc1)c1ccccc1 do in these assays?
PD-1 reversal: -1; NOMO-1 viab: -14; Shh pathway inh: 9; MITF inhib: 16

Results for CCCN1CCc2cc(O)cc3c2[C@H]1Cc1ccc(O)c(O)c1-3 ?
NOMO-1 viab: 109*; Shh pathway inh: 41; MITF inhib: -7

Results for CO[C@H](C)C(O)(C(=O)OCC1=CCN2CC[C@H](O)[C@@H]12)C(C)C (some centres undefined) ?
NOMO-1 viab: -7; Shh pathway inh: -68; MITF inhib: -10

Results for COc1cc2c(cc1O)C[C@H]1c3c(cc(O)c(OC)c3-2)CCN1C ?
NOMO-1 viab: 13; Shh pathway inh: -31; MITF inhib: 13

How did O=c1c2ccccc2nc(CSc2ncnc3ccccc23)n1-c1ccccc1F do in these assays?
PD-1 reversal: -9; NOMO-1 viab: inconclusive; MITF inhib: 71

What do the screens show for `CC(C)(C)c1nc2ccccc2c(=O)n1-c1ccc(F)cc1F`?
PD-1 reversal: -1; NOMO-1 viab: 9; Shh pathway inh: 1; MITF inhib: 2

How did C[C@@H]1O[C@@H](O[C@H]2C[C@@H](O)[C@]3(CO)[C@H]4[C@H](O)C[C@]5(C)[C@@H](C6=CC(=O)OC6)CC[C@]5(O)[C@@H]4CC[C@]3(O)C2)[C@H](O)[C@H](O)[C@H]1O do in these assays?
NOMO-1 viab: 119*; Shh pathway inh: -70; MITF inhib: 41

How did C/C(CC(c1ccccc1)c1c(O)c2ccccc2oc1=O)=N/O (centres undefined) do in these assays?
PD-1 reversal: 2; NOMO-1 viab: -8; MITF inhib: 3

How did CC1=C[C@H]2[C@]3(O)[C@H](C)[C@@H](O)[C@@]4(O)[C@H]([C@@H]3C=C(CO)C[C@]2(O)C1=O)C4(C)C do in these assays?
PD-1 reversal: 1; NOMO-1 viab: 1; Shh pathway inh: 13; MITF inhib: -5

Results for C[C@]12C=CC(=O)C=C1CCC1C2CC[C@]2(C)C(=O)CCC12 (some centres undefined) ?
NOMO-1 viab: -17; Shh pathway inh: -25; MITF inhib: -12

What do the screens show for `C[C@@H]1O[C@@H](OC2CCC3(C)C4CCC5(C)C(C6=CC(=O)OC6)CCC5(O)C4CC[C@H]3C2)[C@H](O)[C@H](O)[C@H]1O` (some centres undefined)?
PD-1 reversal: -16; NOMO-1 viab: 109*; Shh pathway inh: 18; MITF inhib: 2

How did CNc1ccc2oc(C[C@@H]3OC4(CC[C@@H]3C)O[C@H](C(C)C(=O)c3ccc[nH]3)[C@H](C)C[C@H]4C)nc2c1C(=O)O (some centres undefined) do in these assays?
NOMO-1 viab: 120*; Shh pathway inh: 104*; MITF inhib: 105*

How did CC(C)N(C(=O)SCC(Cl)=C(Cl)Cl)C(C)C do in these assays?
NOMO-1 viab: 10; Shh pathway inh: -6; MITF inhib: 7

What do the screens show for `COc1ccc2c3c1O[C@H]1[C@@H](O)C=C[C@H]4C(C2)N(C)CCC341` (some centres undefined)?
Shh pathway inh: 4

How did COc1cc2c(cc1O)C1Cc3ccc(OC)c(O)c3CN1CC2 (centres undefined) do in these assays?
PD-1 reversal: -13; NOMO-1 viab: 117*; Shh pathway inh: -7; MITF inhib: 4

Results for O=C1CC=C2C3CC4N(CCC45c4ccccc4N1C25)C/C3=C/CO (centres undefined) ?
PD-1 reversal: 1; NOMO-1 viab: 7; Shh pathway inh: 16; MITF inhib: 7

Results for O=C(O)CCCc1ccc(N(CCCl)CCCl)cc1 ?
NOMO-1 viab: 110*; Shh pathway inh: 10; MITF inhib: -7

How did O=C(c1ccccc1)N1CC2CC(C1)c1cccc(=O)n1C2 (centres undefined) do in these assays?
PD-1 reversal: -1; NOMO-1 viab: 16; Shh pathway inh: 19; MITF inhib: 5

How did CN(CC(=O)Nc1ccc(Cl)cc1C(=O)c1ccccc1)S(=O)(=O)c1ccc(Cl)cc1 do in these assays?
PD-1 reversal: -1; NOMO-1 viab: 18; MITF inhib: 11

How did C[C@@H]1O[C@@H](O[C@@H]2C=C3CCC4C(CC[C@]5(C)[C@@H](c6ccc(=O)oc6)CC[C@]45O)[C@@]3(C)CC2)[C@H](O)[C@H](O)[C@H]1O (some centres undefined) do in these assays?
NOMO-1 viab: 120*; Shh pathway inh: -21; MITF inhib: 42

How did O=C1C=C2C=C[C@@H]3C[C@@]2(O1)[C@H]1CCCCN31 do in these assays?
NOMO-1 viab: 91*; Shh pathway inh: 72*; MITF inhib: 25

Screening data: PubChem BioAssay, Broad Institute
